# High-throughput results from PubChem BioAssay.
# Rows were chosen to be rich in hits. Some 13% of all compounds tested hit in one or more screens of this group.
# FMDV antiviral: antivirals against foot and mouth disease virus. AID 1159524. 1.2% of 410,000 active. Potency, µM (doses to about 57.9 µM), without a hit: top-dose activity change, negative = inhibition, usual class: inhibitors. FMDV antiviral cell-based qHTS; calls by dose curve; tested in HEK293T cells; further: read-out not given here; potency means the concentration at half of the fitted maximal effect; on the % scale 0 is the no-effect control and ±100 the full control effect; nearly all actives have a fitted effect of over 45% in size
# LASV entry inh: Lassa virus entry inhibition | 1.2% of 300,000 active | Lassa virus pseudotype entry inhibition, cell reporter | Potency, µM (top dose mostly 37.9 µM), for the others: top-dose activity change, negative = inhibition, actives largely listed as inhibitors; calls by dose curve; tested in HEK293 cells; further: potency means the concentration at half of the fitted maximal effect; on the % scale 0 is the no-effect control and ±100 the full control effect; nearly all actives have a fitted effect of over 50% in size
# CHX counter: affects cycloheximide protein synthesis inhibition readout, counter-screen. cell reporter, cycloheximide protein synthesis inhibition counterscreen. max response, %. AID 2314. 12% of 300,000 active; in the data active means max response mostly above about 13%, no sharp cut-off; inactive means mostly below about 14%; further: read at 38.3 µM for the half of the compounds with a filed dose; 0% is about no effect
# Marburg entry inh: inhibitors of Marburg virus binding or cell entry. Potency, µM (top dose mostly 37.8 µM), for inactives: top-dose activity change, negative = inhibition, hits mostly inhibitors. Marburg virus pseudotyped entry inhibition, cell reporter. 1.8% of 300,000 active; calls by dose curve; tested in HEK293 cells; further: potency means the concentration at half of the fitted maximal effect; on the % scale 0 is the no-effect control and ±100 the full control effect
# HCV inhibitor: HCV inhibition; Huh7.5.1 HCVcc-Cre infection, luciferase reporter, 44 h; Potency, µM (top dose mostly 41.8 µM), inactives show at the highest dose activity change, negative = inhibition, usual class: inhibitors; 3.4% of 340,000 active; AID 651820; active means well fitted inhibition curve with a large enough effect; inconclusive means small, poorly fitted or top-dose-only effect, or another doubt; inactive means no such curve, though single readings can be large or run the other way; further: potency means the concentration at half of the fitted maximal effect; on the % scale 0 is the no-effect control and ±100 the full control effect
#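 After 44 h co-culture of compound, cells and HCVcc-Cre (~0.5 moi), substrate is added for 15 min at room temperature and luciferase measured over 15 sec. Cells were seeded at 1,000/well and pre-cultured 4 h.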
# Shiga inhibitor: Shiga toxin inhibition | Vero cells, Shiga toxin protein synthesis inhibition reporter | inhibition, % at 38.7 µM | 9.2% of 290,000 active | AID 2315; in the data active means inhibition mostly above about 28%, no sharp cut-off; inactive means mostly below about 43%; further: 0% is about no effect
# Starred values were filed as active, the others as inactive; u = inconclusive; x = not tested or not shown; [ ] = remark or other dose.
SMILES,FMDV antiviral,LASV entry inh,CHX counter,Marburg entry inh,HCV inhibitor,Shiga inhibitor
COc1ccc(C(=O)NN=C(Cc2ccccc2)Cc2ccccc2)cc1OC,-19%,u,0,2%,4%,11
CNC(=O)c1ccc(-c2sc3nc(N4CCOCC4)c4c(c3c2N)CCCC4)o1,u,-3%,-5,-15%,11µM*,-15
CN(C)/N=C/C=C1\CC/C(=C\c2ccc(F)c(F)c2)C1=O,4%,x,x,x,17%,x
Cc1nnc(SCc2nc(N)nc(Nc3ccccc3)n2)s1,0%,-8%,38*,0%,3%,69*
O=C(c1ccncc1)c1ccc(Br)cc1,-10%,-2%,-3,-17%,3%,13
CC(=O)c1ccc(N2CCN(C(=O)C3CCN(S(=O)(=O)c4ccc(F)cc4)CC3)CC2)cc1,-12%,x,x,x,13%,x
CCCSC1C(C)=C(C)C(=O)N1Cc1ccccc1 (stereo unspecified),6%,x,-2,x,4%,-9
CCCOc1ccc(C(O)(CCC)CCN2CCCCC2)cc1 (stereo unspecified),0%,u,-4,-29%,8.9µM*,-12
CCOc1ccc(N(CC)C(=O)CSc2n[nH]c(-c3ccccc3)n2)cc1,-16%,u,x,x,x,x
CCN(CC)C(=O)C1=C(C)N(CCCOC)C(=O)C(CC(=O)NCC2CCCCC2)C1 (stereo unspecified),-21%,x,x,x,x,x
CC(C)(C)N1C(=O)[C@H]2[C@@H](c3ccc(Br)cc3)N3C(=O)N(c4ccc(Br)cc4)C(=O)[C@@]3(Cc3ccccc3)[C@H]2C1=O,-16%,x,10,x,7.9µM*,29
O=C(N/N=C/c1ccco1)C1CC1,-16%,19%,4,14%,-3%,33
CC(=O)N1CCN(c2ccc(Oc3nc(-c4ccccc4)nc4ccccc34)cc2)CC1,13%,x,x,x,-7%,x
Cc1cccc(C(=O)O/N=C(\N)c2ccc(Br)cc2)c1,25%,-15%,56*,12%,-12%,63
CC(C)[C@@H](OCc1ccccc1)[C@H](C)CO/N=C1/[C@H]2OC2[C@@H](O)[C@H]2[C@H]1CCn1c(=O)n(-c3ccccc3)c(=O)n12 (stereo partly specified),x,x,x,25%[14.2 µM],x,x
O=C(c1ccc(OCCCc2cnc[nH]2)cc1)C1CC1,x,u,35*,u,x,80*
CCCCCCCCOC(=O)c1cc([N+](=O)[O-])c(Sc2ncnc3nc[nH]c23)c([N+](=O)[O-])c1,u,11µM*,x,u,10%,x
CCOc1ccc(OCC(=O)OC(C)C(=O)NC2CCCC2)cc1 (stereo unspecified),-9%,x,x,x,2%,x
CCCCN(C(=O)CCC(=O)OCC(=O)NCc1ccccc1)c1c(N)n(CCC)c(=O)[nH]c1=O,-10%,x,x,x,15%,x
O=C(CCc1ccccc1)NCCSCc1c(F)cccc1Cl,-7%,-7%,23*,4%,7%,14
COc1ccc2nc(NC(C)=O)sc2c1,35%,1%,42*,2%,10%,82*
O=C(N/N=C\c1cn(-c2ccccc2)nc1-c1ccccc1)c1ccc2c(c1)OCO2,-10%,-16%,16*,u,13µM*,23
CC(C)(C)OC(=O)N1CCC(c2c(C(=O)N3CCN(c4ccccn4)CC3)cnn2-c2ccc(F)cc2F)CC1,-14%,u,x,x,x,x
Nc1nc(-c2ccc(C(=O)O)cc2)cs1,1%,5%,1,-1%[46.1 µM],-18%,26
COc1cc(C(=O)N2CCN(c3ncnc4sc(C)c(C)c34)CC2)cc(OC)c1OC,11µM*,u,-3,u,5.6µM*,-9
SMILES,FMDV antiviral,LASV entry inh,CHX counter,Marburg entry inh,HCV inhibitor,Shiga inhibitor
CCCCOC(=O)c1cc(=O)[nH]c2ccccc12,15%,2%,11*,2%,6%,12
Cc1c(N2C(=O)CS/C2=N\N=C\c2ccccc2O)c(=O)n(-c2ccccc2)n1C,34%,4%,14,19%,31%,-2
Cc1ccc(CCNc2ncnc(Cl)c2N)cc1,0%,-21%[46.1 µM],x,u,1µM*,x
Cc1c(NC(=O)c2ccc(Br)o2)cccc1C(=O)O,24%,12%,14,15%,9%,26
O=C(O)Cc1csc(-c2ccccc2)n1,17%,9%[46.1 µM],16,-7%[46.1 µM],-8%,21
COc1ccc(NC(=O)c2cc(C(C)C)on2)cc1OC,73%,-7%,44*,u,-16%,45*
CCn1nnc(NC(=O)c2ccc(-c3ccc(Cl)cc3)o2)n1,21%,-17%,36*,13%[46.1 µM],u,35*
Cc1ccc(S(=O)(=O)c2nc(-c3cccs3)oc2SC(C)c2ccccc2)cc1 (stereo unspecified),13%,-3%[46.1 µM],x,-17%[46.1 µM],x,x
Cc1ccccc1C(=O)OCCCN=C1NS(=O)(=O)c2ccccc21,5%,-15%,-1,3%[46.1 µM],-19%,9
